Experimental data: PubChem BioAssay (NCATS)
Records with an inconclusive call do not appear. Activity calls are given as the source filed them. Calls come from the whole dose curve; as a rule, active = well fitted cell-killing curve with a large enough effect; inconclusive = small, poorly fitted or top-dose-only effect, or effect the other way; inactive = no such curve, though single readings can be large or run the other way.

Columns and labels:
[1] = Quantitative High-Throughput drug screen in 47 multiple myeloma cell lines against the NCATS MIPE library collection: KMS34_JCRB cell viability assay (AID 1918985); note: nearly all actives have a fitted effect of over 40% in size
Summary of the method: (§1)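 Readout: median RLU from CellTiter-Glo after 5 min at room temperature. Preceding step was 48 h drug treatment of 500 cells/well at 37 °C, 5% CO2, with DMSO-only and media-only control wells.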

[2] = Quantitative High-Throughput drug screen in 47 multiple myeloma cell lines against the NCATS MIPE library collection: OCIMY7_PLB cell viability assay (AID 1918987); note: nearly all actives have a fitted effect of over 65% in size
Summary of the method: as §1

[3] = Quantitative High-Throughput drug screen in 47 multiple myeloma cell lines against the NCATS MIPE library collection: OCIMY5_PLB cell viability assay (AID 1918988); note: nearly all actives have a fitted effect of over 65% in size
Summary of the method: as §1

[4] = Quantitative High-Throughput drug screen in 47 multiple myeloma cell lines against the NCATS MIPE library collection: OPM1_PLB cell viability assay (AID 1918989); note: nearly all actives have a fitted effect of over 40% in size
Summary of the method: as §1

[5] = Quantitative High-Throughput drug screen in 47 multiple myeloma cell lines against the NCATS MIPE library collection: SKMM1_PLB cell viability assay (AID 1919863); settings: SKMM1 myeloma viability, CellTiter-Glo ATP, 48 h; viability: active compounds read low; note: nearly all actives have a fitted effect of over 35% in size
Summary of the method: as §1

[6] = Quantitative High-Throughput drug screen in 47 multiple myeloma cell lines against the NCATS MIPE library collection: U266_ATCC cell viability assay (AID 1919864); note: nearly all actives have a fitted effect of over 35% in size
Summary of the method: as §1

[7] = Quantitative High-Throughput drug screen in 47 multiple myeloma cell lines against the NCATS MIPE library collection: XG6_PLB cell viability assay (AID 1919865); note: nearly all actives have a fitted effect of over 40% in size
Summary of the method: as §1

[8] = Quantitative High-Throughput drug screen in 47 multiple myeloma cell lines against the NCATS MIPE library collection: XG1_PLB cell viability assay (AID 1919866); note: nearly all actives have a fitted effect of over 35% in size
Summary of the method: as §1

[9] = Quantitative High-Throughput drug screen in 47 multiple myeloma cell lines against the NCATS MIPE library collection: VP6_DJ cell viability assay (AID 1919867); note: nearly all actives have a fitted effect of over 40% in size
Summary of the method: as §1

[10] = Quantitative High-Throughput drug screen in 47 multiple myeloma cell lines against the NCATS MIPE library collection: UTMC2_PLB cell viability assay (AID 1919868); settings: CellTiter-Glo ATP luminescence, 48 h; viability (% of DMSO control): at 45.8 µM (top of the series) unless noted; note: nearly all actives have a fitted effect of over 55% in size
Summary of the method: as §1

Measured: Potency
Potency is the fitted concentration of half-maximal effect.

COc1cc(=C2C=c3ccccc3=N2)[nH]c1=Cc1[nH]c(C)cc1C
active: [1] 1.48 µM | [2] 1.48 µM | [3] 0.833 µM | [4] 5.9 µM | [5] 4.18 µM | [6] 5.26 µM | [7] 5.9 µM | [8] 2.09 µM | [9] 1.66 µM | [10] 2.09 µM

c1cc(-c2cnn3cc(-c4ccc(OCCN5CCCCC5)cc4)cnc23)ccn1
active: [1] 13.2 µM | [2] 2.09 µM | [3] 4.69 µM | [4] 4.18 µM | [5] 20.9 µM | [6] 13.2 µM | [7] 4.18 µM | [8] 5.9 µM | [9] 3.72 µM

CN1CCC(CNc2ccc3ncc(-c4cccc(OC(F)(F)F)c4)n3n2)CC1
active: [1] 20.9 µM | [2] 4.69 µM | [3] 14.8 µM | [4] 6.62 µM | [5] 23.5 µM | [6] 9.35 µM | [7] 5.9 µM | [8] 5.9 µM | [9] 7.43 µM

NC(=O)c1c(OCc2c(F)cc(Br)cc2F)nsc1NC(=O)NCCCCN1CCCC1
active: [1] 20.9 µM | [2] 8.33 µM | [3] 23.5 µM | [4] 13.2 µM | [5] 29.6 µM | [6] 29.6 µM | [7] 7.43 µM | [8] 8.33 µM | [9] 10.5 µM

Cc1[nH]c2ccccc2c1CCNCc1ccc(C=CC(=O)NO)cc1
active: [1] 0.0526 µM | [2] 0.0743 µM | [3] 0.0418 µM | [4] 0.0264 µM | [5] 0.105 µM | [6] 0.132 µM | [7] 0.148 µM | [8] 0.105 µM | [9] 0.0187 µM | [10] 0.0148 µM

Nc1cccc(-c2cc3c(Oc4cccc(O)c4)ncnc3[nH]2)c1
active: [1] 18.7 µM | [2] 2.64 µM | [3] 23.5 µM | [4] 20.9 µM

Cc1ccc(-c2ncn(-c3ccc(Nc4nccc(-c5cccc(N6CCOCC6)c5)n4)cc3)n2)cn1
active: [1] 0.166 µM | [2] 0.132 µM | [3] 0.0526 µM | [4] 0.0833 µM | [5] 0.235 µM | [6] 0.132 µM | [7] 0.132 µM | [8] 0.0935 µM | [9] 0.0296 µM | [10] 0.187 µM

O=C(C=Cc1cccnc1)NCCCCC1CCN(C(=O)c2ccccc2)CC1
active: [1] 0.0166 µM | [2] 0.0105 µM | [3] 0.0418 µM | [4] 0.0118 µM | [5] 0.059 µM | [6] 18.7 µM | [7] 0.0743 µM | [8] 0.001 µM | [9] 0.0187 µM | [10] 0.001 µM

Nc1ccc(C(=O)c2cc3c(ccc4ccccc43)[nH]2)cc1
active: [1] 4.18 µM | [2] 0.743 µM | [3] 2.64 µM | [4] 7.43 µM | [5] 2.96 µM | [6] 14.8 µM | [7] 0.662 µM | [8] 0.662 µM | [9] 3.72 µM | [10] 9.35 µM

NC1(Cc2ccc(Cl)cc2)CCN(c2ncnc3[nH]ccc23)CC1
active: [1] 7.43 µM | [2] 5.9 µM | [3] 9.35 µM | [4] 1.48 µM | [5] 18.7 µM | [6] 20.9 µM | [7] 13.2 µM | [8] 3.72 µM | [9] 3.72 µM | [10] 0.264 µM

Cc1cc(Nc2cc(N3CCN(C)CC3)nc(Sc3ccc(NC(=O)C4CC4)cc3)n2)n[nH]1
active: [1] 14.8 µM | [2] 0.296 µM | [3] 5.26 µM | [4] 5.9 µM | [5] 16.6 µM | [6] 16.6 µM | [7] 13.2 µM | [8] 4.18 µM | [9] 18.7 µM | [10] 0.001 µM

Cn1cncc1[C@@](N)(c1ccc(Cl)cc1)c1ccc2c(c1)c(-c1cccc(Cl)c1)cc(=O)n2C
active: [1] 0.833 µM | [2] 0.0148 µM | [3] 7.43 µM | [4] 16.6 µM | [5] 13.2 µM | [6] 23.5 µM | [7] 1.87 µM | [8] 0.332 µM | [9] 14.8 µM | [10] 0.833 µM

O=C(Nc1nc2cccc(-c3ccc(CN4CCS(=O)(=O)CC4)cc3)n2n1)C1CC1
active: [1] 8.33 µM | [2] 9.35 µM | [3] 6.62 µM | [4] 14.8 µM | [5] 16.6 µM | [6] 14.8 µM | [7] 16.6 µM | [8] 14.8 µM | [9] 18.7 µM

O=C(CCCCCCC(=O)Nc1ccc([C@H]2O[C@@H](CSc3nc(-c4ccccc4)c(-c4ccccc4)o3)C[C@@H](c3ccc(CO)cc3)O2)cc1)NO
active: [1] 6.62 µM | [2] 8.33 µM | [3] 11.8 µM | [4] 8.33 µM | [5] 23.5 µM | [6] 13.2 µM | [7] 14.8 µM | [8] 10.5 µM | [9] 7.43 µM | [10] 8.33 µM

COCCOc1ccc2c(c1)ncn2-c1ccc2cccc(N3CCC(N)CC3)c2n1
active: [1] 0.372 µM | [2] 0.469 µM | [3] 0.235 µM | [4] 0.0935 µM | [5] 23.5 µM | [6] 8.33 µM | [7] 0.372 µM | [8] 0.132 µM

CNC(=O)c1nn(C)c2c1C(C)(C)Cc1cnc(Nc3ccc(N4CCN(C)CC4)cc3)nc1-2
active: [1] 1.48 µM | [2] 1.32 µM | [3] 1.18 µM | [4] 1.66 µM | [5] 9.35 µM | [6] 0.935 µM | [7] 2.96 µM | [8] 2.64 µM | [9] 0.743 µM | [10] 8.33 µM

CNC(=O)c1c(F)cccc1Nc1nc(Nc2cc3c(cc2OC)CCN3C(=O)CN(C)C)nc2[nH]ccc12
active: [1] 8.33 µM | [2] 0.105 µM | [3] 1.66 µM | [4] 7.43 µM | [5] 10.5 µM | [6] 3.32 µM | [7] 2.35 µM | [8] 2.35 µM | [9] 0.105 µM | [10] 0.0935 µM

CC(C)(C)OC(=O)Nc1ccc(-c2cc(C(=O)NCCCCCCC(=O)NO)no2)cc1
active: [1] 2.35 µM | [2] 1.32 µM | [3] 1.87 µM | [4] 1.87 µM | [5] 2.09 µM | [6] 2.96 µM | [7] 3.72 µM | [8] 1.87 µM | [9] 0.833 µM

CC[C@H]1CN2CCc3cc(OC)c(OC)cc3[C@H]2C[C@@H]1C[C@@H]1NCCc2cc(OC)c(OC)cc21
active: [1] 0.132 µM | [2] 0.526 µM | [3] 0.187 µM | [4] 0.235 µM | [5] 0.296 µM | [6] 0.0935 µM | [7] 0.105 µM | [8] 0.148 µM | [9] 0.148 µM

O=C(NCCCNc1nc(Nc2cccc(NC(=O)N3CCCC3)c2)ncc1I)c1cccs1
active: [1] 1.05 µM | [2] 1.87 µM | [3] 13.2 µM | [4] 3.72 µM | [5] 20.9 µM | [6] 18.7 µM | [7] 1.32 µM | [8] 1.05 µM | [9] 2.09 µM

CCS(=O)(=O)c1cccc(-c2cc(C(=O)NC3CCN(C)CC3)c(C)c3[nH]c4ncc(C)cc4c23)c1
active: [1] 0.935 µM | [2] 4.18 µM | [3] 1.48 µM | [4] 0.59 µM | [5] 8.33 µM | [6] 0.935 µM | [7] 0.833 µM | [8] 0.526 µM | [9] 0.935 µM | [10] 0.118 µM

CCOc1cc2ncc(C#N)c(Nc3ccc(F)c(Cl)c3)c2cc1NC(=O)C=CCN(C)C
active: [1] 4.69 µM | [2] 0.0743 µM | [3] 0.264 µM | [4] 11.8 µM | [5] 16.6 µM | [6] 18.7 µM | [7] 2.64 µM | [8] 10.5 µM | [9] 4.69 µM

Cc1cnc(Nc2ccc(F)cc2Cl)nc1-c1c[nH]c(C(=O)N[C@H](CO)c2cccc(Cl)c2)c1
active: [1] 23.5 µM | [2] 4.69 µM | [3] 18.7 µM | [4] 20.9 µM | [5] 20.9 µM | [6] 20.9 µM | [7] 3.72 µM | [8] 13.2 µM | [9] 5.26 µM | [10] 18.7 µM

CC=C1NC(=O)[C@H]2CSSCCC=C[C@H](CC(=O)N[C@H](C(C)C)C(=O)N2)OC(=O)[C@H](C(C)C)NC1=O
active: [1] 0.0264 µM | [2] 0.059 µM | [3] 0.0066 µM | [4] 0.0132 µM | [5] 0.0418 µM | [6] 0.0372 µM | [7] 0.0235 µM | [8] 0.0264 µM | [9] 0.001 µM

C=C1C(=CC=C2CCC[C@]3(C)[C@@H]([C@H](C)C=C[C@H](C)C(C)C)CC[C@@H]23)C[C@@H](O)C[C@@H]1O
active: [1] 3.32 µM | [2] 11.8 µM | [3] 0.526 µM | [4] 1.66 µM | [5] 14.8 µM | [6] 1.05 µM | [7] 1.87 µM | [8] 1.32 µM | [9] 0.132 µM | [10] 2.09 µM

COc1cccc2c(NCc3ccccc3)nc(-n3c(N)nc4ccccc43)nc12
active: [1] 6.62 µM | [2] 2.96 µM | [3] 7.43 µM | [4] 5.26 µM | [5] 7.43 µM | [6] 5.9 µM | [7] 2.09 µM | [8] 2.35 µM | [9] 4.18 µM

CNC(=O)c1cc(Oc2ccc(NC(=O)Nc3cc(C(C)(C)C)nn3-c3ccc4ncccc4c3)c(F)c2)ccn1
active: [1] 7.43 µM | [2] 6.62 µM | [3] 6.62 µM | [4] 5.26 µM | [5] 14.8 µM | [6] 13.2 µM | [7] 7.43 µM | [8] 7.43 µM | [9] 4.69 µM | [10] 4.18 µM
